Holding throughout (experiment): log2 ratio of Biotin-Ahx-Ub-VS probe labelling (fragment/DMSO); higher = less target engagement (more negative = stronger competition), active = hit call of the paper (q ≤ 0.05, log2 ratio ≤ -1)
What all share (settings): compound concentration: 200 uM; treatment time: 3 h

The target in assay [1] is T1, USP42 (UniProt Q9H9J4).
T1 sequence (whole entry): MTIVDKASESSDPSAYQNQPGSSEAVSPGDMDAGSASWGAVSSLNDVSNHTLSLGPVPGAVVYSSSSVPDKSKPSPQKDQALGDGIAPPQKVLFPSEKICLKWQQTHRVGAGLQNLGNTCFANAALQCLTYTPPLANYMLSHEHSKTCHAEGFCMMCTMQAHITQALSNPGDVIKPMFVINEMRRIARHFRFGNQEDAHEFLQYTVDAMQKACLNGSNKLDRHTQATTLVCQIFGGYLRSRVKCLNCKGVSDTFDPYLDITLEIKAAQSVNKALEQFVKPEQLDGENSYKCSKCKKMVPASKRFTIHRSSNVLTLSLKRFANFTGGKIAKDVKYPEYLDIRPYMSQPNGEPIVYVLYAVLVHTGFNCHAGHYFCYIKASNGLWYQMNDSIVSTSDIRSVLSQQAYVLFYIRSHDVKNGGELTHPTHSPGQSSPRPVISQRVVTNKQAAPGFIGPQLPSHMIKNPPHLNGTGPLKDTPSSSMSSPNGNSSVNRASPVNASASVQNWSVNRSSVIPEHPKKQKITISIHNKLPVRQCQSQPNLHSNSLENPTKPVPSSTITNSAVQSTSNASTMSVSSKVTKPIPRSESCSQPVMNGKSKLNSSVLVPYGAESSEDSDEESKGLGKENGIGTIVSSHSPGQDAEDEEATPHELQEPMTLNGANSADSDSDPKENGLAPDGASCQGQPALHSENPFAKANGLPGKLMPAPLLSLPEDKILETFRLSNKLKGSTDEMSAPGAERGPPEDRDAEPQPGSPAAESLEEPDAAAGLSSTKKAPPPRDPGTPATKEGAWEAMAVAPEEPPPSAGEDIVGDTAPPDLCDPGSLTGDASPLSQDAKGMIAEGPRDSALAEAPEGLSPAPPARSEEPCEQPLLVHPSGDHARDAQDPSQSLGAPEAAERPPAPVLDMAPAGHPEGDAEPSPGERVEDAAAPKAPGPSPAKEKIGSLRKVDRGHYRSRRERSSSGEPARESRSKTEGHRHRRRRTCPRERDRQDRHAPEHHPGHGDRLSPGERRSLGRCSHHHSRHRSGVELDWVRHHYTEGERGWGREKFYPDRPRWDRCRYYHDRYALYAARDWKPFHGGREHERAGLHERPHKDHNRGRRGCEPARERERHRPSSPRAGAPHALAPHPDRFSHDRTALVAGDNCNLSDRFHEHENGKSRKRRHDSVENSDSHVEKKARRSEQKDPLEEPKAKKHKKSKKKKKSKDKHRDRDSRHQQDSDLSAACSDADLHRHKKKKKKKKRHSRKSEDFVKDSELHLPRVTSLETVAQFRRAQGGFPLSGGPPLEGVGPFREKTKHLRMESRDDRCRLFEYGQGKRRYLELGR
The method in brief: (§1)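 Triplicate samples of HEK293T lysate, 495 µg each, received fragment at 200 µM or vehicle for 3 h, followed by Biotin-Ahx-Ub-VS (0.5 µM final) for 1 h. After NeutrAvidin enrichment of labelled DUBs and LysC/trypsin digestion, peptides were run by diaPASEF LC-MS/MS. The values are average log2 fragment/vehicle ratios from global-median-normalised Spectronaut label-free quantities, tested by unpaired t-test on proteins having ≥2 unique peptides.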

For assay [2], the target named is USP46 (UniProt P62068). The method in brief: as §1
Assay [3] concerns the target T2, USP47 (UniProt Q96K76).
T2 sequence (whole entry): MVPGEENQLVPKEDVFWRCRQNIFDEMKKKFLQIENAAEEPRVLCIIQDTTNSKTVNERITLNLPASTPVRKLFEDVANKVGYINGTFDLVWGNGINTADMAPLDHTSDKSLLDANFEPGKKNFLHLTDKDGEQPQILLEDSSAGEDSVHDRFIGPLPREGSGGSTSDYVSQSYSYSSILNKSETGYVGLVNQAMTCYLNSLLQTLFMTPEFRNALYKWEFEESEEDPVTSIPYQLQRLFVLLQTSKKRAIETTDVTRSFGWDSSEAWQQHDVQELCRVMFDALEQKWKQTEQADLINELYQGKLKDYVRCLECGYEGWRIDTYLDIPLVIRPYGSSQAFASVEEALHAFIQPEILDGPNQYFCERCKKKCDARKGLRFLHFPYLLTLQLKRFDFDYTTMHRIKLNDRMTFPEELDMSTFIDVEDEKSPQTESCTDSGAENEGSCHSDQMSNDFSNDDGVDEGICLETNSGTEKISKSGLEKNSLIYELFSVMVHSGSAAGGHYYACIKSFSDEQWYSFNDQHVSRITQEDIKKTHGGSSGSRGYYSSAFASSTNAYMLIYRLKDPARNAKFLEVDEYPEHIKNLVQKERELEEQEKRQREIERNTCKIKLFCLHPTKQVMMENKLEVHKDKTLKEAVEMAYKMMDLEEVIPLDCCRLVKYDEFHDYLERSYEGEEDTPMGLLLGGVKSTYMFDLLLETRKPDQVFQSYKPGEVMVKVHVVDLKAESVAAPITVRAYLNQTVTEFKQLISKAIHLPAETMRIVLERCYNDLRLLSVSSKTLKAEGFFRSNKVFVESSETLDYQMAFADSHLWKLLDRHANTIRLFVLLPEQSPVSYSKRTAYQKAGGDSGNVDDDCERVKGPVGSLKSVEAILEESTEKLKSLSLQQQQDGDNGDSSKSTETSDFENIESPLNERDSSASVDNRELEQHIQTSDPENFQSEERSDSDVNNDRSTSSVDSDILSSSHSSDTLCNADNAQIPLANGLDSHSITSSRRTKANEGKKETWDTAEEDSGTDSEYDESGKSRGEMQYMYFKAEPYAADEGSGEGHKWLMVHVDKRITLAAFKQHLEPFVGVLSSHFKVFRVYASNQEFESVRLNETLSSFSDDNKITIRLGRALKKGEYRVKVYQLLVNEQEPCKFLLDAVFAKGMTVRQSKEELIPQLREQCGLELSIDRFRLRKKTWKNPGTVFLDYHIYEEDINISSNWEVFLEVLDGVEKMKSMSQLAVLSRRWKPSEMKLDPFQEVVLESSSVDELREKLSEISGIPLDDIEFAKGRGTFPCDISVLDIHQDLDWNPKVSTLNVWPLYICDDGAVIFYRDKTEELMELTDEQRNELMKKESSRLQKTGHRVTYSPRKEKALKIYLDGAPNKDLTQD
The method in brief:
as §1

The target of assay [4] is T3, USP48 (UniProt Q86UV5).
T3 sequence (whole entry): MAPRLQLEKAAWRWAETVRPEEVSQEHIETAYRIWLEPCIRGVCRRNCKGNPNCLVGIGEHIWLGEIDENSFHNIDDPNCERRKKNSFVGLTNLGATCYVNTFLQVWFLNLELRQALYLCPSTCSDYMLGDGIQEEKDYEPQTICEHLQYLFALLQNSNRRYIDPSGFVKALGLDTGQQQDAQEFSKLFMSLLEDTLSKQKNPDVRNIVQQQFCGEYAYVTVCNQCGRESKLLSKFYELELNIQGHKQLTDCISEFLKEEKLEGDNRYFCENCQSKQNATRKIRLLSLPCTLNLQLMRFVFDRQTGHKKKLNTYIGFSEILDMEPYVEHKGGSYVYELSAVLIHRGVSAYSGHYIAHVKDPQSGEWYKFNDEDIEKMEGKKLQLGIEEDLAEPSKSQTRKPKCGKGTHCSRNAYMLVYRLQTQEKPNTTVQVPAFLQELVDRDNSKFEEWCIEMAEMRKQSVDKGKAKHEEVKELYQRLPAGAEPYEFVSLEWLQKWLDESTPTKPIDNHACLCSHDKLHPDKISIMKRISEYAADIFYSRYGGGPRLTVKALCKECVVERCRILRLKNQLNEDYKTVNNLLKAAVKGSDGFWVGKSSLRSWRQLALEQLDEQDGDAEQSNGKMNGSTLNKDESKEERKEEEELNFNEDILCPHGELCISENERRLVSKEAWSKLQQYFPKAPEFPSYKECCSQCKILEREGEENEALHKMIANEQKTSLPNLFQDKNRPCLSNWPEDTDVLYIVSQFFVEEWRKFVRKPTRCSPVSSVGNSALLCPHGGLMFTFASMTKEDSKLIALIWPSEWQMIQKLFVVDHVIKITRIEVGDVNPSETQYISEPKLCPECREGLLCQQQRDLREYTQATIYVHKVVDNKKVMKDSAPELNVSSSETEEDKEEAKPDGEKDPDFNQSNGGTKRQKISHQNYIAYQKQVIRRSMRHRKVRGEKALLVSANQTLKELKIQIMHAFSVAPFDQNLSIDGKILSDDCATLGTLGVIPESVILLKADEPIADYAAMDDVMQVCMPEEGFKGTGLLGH
The gist of the method:
as §1

Assay [5] has as its target T4, USP5 (UniProt P45974).
T4 sequence (whole entry): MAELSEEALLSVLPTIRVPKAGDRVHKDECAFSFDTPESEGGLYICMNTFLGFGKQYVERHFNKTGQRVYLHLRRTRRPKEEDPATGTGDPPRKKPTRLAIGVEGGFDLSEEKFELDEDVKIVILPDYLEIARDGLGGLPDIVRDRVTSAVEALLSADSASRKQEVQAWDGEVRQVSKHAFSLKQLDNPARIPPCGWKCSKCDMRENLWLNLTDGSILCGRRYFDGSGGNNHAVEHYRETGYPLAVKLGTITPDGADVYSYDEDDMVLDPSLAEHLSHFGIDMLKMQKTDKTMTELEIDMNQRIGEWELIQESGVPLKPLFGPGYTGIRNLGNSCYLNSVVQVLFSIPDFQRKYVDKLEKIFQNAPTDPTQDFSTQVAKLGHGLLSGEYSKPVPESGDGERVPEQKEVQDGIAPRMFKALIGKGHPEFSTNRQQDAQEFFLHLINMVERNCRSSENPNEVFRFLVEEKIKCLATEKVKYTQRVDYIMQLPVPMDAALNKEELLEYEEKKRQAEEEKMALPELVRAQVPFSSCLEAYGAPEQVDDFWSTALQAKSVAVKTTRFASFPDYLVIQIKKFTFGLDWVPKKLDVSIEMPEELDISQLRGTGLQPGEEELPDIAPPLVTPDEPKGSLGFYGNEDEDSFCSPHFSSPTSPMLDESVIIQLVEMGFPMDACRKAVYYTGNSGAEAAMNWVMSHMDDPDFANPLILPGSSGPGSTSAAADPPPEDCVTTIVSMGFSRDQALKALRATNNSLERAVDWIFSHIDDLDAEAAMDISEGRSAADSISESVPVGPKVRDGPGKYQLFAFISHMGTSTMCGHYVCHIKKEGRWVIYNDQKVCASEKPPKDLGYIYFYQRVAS
The method in brief:
as §1

The target of assay [6] is USP54 (UniProt Q70EL1). The method in brief:
as §1

In assay [7] the target is USP7 (UniProt Q93009). The gist of the method:
as §1

Assay [8] addresses T5, USP8 (UniProt P40818).
T5 sequence (whole entry): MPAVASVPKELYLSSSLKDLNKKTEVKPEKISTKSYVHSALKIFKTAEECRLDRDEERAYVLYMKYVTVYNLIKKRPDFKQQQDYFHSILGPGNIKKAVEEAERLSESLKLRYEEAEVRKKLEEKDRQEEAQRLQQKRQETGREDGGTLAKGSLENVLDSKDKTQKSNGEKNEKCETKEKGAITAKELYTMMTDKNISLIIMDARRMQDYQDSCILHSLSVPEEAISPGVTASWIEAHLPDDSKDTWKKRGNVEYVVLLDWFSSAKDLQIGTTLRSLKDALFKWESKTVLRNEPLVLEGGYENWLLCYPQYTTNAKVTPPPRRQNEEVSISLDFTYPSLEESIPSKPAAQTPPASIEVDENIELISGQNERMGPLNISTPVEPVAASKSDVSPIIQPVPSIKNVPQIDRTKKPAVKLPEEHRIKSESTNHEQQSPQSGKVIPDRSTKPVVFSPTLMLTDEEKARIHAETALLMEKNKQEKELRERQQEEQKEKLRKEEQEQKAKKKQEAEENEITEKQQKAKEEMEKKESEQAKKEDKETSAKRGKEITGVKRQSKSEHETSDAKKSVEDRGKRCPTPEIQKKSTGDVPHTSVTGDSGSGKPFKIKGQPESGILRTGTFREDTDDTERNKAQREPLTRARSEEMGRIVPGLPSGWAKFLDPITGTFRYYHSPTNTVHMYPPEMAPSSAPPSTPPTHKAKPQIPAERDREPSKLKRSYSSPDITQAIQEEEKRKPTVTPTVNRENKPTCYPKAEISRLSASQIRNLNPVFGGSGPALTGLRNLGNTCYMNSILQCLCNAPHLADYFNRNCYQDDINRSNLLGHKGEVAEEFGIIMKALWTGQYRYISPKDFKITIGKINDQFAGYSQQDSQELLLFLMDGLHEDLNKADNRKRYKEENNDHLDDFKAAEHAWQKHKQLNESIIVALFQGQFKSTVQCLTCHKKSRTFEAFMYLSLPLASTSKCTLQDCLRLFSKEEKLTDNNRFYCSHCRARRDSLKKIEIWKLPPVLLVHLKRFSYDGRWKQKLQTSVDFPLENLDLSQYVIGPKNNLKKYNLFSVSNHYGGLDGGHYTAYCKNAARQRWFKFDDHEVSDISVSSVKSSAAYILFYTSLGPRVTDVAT
The gist of the method: as §1

For assay [9], the target named is USP9X (UniProt Q93008). The gist of the method: as §1
Assay [10] concerns the target UniProt O00487. The gist of the method: as §1

Data on 1 compound can be found in the supplement of paper PMC11732987, “Enantioselective OTUD7B fragment discovery through chemoproteomics screening and high-throughput optimisation” (Communications Chemistry, 2025).

Values without a mark were called inactive.

Sequence of USP46 (P62068 whole entry): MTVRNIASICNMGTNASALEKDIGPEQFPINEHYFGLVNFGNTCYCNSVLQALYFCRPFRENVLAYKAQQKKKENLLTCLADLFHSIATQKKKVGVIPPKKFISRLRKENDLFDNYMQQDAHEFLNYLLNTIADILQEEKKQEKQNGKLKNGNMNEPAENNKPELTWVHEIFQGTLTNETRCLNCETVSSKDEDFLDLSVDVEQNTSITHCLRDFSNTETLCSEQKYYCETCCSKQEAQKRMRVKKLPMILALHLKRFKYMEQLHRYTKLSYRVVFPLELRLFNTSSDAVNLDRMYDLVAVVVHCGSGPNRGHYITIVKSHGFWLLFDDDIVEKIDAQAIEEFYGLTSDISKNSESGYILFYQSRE
Sequence of USP9X (Q93008 whole entry): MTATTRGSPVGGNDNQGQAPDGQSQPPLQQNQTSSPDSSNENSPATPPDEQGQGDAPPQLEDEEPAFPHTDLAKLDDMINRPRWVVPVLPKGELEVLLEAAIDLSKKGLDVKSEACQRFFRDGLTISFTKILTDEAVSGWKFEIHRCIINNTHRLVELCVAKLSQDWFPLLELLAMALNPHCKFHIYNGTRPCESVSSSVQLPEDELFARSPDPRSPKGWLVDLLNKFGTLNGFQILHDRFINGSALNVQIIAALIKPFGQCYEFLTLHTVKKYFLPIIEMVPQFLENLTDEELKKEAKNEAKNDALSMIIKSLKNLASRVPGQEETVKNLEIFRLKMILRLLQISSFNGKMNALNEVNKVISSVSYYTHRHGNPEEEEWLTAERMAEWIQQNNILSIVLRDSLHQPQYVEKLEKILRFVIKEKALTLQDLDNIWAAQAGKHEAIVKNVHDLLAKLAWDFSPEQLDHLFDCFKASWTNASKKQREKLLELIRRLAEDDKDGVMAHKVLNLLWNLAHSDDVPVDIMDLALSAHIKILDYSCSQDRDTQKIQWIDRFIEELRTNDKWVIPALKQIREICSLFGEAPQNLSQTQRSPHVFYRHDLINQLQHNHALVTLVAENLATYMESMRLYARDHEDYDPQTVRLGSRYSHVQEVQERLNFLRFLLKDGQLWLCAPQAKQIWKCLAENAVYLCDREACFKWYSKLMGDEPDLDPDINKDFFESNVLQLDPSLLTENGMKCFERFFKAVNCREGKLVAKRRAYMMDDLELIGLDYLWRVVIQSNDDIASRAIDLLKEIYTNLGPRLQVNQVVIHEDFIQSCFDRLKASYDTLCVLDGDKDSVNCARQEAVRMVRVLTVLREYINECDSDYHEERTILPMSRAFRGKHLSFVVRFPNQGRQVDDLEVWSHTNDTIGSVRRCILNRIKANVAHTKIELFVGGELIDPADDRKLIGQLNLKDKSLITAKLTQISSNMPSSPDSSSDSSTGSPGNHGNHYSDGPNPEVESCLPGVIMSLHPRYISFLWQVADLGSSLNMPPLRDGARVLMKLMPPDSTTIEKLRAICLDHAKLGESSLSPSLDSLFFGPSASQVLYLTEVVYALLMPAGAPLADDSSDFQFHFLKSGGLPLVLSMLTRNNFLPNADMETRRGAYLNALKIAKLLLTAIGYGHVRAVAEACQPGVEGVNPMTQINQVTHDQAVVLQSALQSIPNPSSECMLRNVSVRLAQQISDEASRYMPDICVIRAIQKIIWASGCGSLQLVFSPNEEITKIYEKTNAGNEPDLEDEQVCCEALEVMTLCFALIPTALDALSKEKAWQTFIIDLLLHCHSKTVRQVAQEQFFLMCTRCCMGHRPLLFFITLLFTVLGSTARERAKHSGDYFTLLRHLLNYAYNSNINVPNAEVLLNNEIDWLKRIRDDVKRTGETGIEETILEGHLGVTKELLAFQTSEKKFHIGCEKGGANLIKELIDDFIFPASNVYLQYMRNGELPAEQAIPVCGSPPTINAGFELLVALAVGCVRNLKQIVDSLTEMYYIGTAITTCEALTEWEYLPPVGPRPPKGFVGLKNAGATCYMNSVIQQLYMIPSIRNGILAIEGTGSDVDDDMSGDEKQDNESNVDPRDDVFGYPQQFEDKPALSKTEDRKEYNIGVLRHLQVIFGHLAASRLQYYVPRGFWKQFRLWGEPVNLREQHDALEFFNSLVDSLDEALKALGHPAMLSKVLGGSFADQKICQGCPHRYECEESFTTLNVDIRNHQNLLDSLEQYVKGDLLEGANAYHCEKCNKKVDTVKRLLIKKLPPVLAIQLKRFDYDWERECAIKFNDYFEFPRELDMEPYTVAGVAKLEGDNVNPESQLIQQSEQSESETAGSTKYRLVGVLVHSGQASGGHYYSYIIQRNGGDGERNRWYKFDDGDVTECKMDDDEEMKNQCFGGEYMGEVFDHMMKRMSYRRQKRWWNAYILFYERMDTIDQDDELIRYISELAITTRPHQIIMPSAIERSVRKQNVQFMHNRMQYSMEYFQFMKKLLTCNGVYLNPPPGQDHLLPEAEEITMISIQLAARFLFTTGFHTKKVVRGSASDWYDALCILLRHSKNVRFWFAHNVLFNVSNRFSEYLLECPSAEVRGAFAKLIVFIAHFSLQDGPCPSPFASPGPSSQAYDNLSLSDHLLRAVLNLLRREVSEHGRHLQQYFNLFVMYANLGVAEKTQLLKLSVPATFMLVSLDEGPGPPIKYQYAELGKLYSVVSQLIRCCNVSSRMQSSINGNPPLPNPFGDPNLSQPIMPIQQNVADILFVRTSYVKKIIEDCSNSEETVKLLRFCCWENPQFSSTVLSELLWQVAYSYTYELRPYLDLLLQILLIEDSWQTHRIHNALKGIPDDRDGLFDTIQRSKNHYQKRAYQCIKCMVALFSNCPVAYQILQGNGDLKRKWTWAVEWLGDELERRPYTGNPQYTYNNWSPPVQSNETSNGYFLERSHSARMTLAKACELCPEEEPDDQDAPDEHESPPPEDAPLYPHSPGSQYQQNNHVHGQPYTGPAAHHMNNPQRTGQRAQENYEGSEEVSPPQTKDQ
Sequence of USP54 (Q70EL1 whole entry): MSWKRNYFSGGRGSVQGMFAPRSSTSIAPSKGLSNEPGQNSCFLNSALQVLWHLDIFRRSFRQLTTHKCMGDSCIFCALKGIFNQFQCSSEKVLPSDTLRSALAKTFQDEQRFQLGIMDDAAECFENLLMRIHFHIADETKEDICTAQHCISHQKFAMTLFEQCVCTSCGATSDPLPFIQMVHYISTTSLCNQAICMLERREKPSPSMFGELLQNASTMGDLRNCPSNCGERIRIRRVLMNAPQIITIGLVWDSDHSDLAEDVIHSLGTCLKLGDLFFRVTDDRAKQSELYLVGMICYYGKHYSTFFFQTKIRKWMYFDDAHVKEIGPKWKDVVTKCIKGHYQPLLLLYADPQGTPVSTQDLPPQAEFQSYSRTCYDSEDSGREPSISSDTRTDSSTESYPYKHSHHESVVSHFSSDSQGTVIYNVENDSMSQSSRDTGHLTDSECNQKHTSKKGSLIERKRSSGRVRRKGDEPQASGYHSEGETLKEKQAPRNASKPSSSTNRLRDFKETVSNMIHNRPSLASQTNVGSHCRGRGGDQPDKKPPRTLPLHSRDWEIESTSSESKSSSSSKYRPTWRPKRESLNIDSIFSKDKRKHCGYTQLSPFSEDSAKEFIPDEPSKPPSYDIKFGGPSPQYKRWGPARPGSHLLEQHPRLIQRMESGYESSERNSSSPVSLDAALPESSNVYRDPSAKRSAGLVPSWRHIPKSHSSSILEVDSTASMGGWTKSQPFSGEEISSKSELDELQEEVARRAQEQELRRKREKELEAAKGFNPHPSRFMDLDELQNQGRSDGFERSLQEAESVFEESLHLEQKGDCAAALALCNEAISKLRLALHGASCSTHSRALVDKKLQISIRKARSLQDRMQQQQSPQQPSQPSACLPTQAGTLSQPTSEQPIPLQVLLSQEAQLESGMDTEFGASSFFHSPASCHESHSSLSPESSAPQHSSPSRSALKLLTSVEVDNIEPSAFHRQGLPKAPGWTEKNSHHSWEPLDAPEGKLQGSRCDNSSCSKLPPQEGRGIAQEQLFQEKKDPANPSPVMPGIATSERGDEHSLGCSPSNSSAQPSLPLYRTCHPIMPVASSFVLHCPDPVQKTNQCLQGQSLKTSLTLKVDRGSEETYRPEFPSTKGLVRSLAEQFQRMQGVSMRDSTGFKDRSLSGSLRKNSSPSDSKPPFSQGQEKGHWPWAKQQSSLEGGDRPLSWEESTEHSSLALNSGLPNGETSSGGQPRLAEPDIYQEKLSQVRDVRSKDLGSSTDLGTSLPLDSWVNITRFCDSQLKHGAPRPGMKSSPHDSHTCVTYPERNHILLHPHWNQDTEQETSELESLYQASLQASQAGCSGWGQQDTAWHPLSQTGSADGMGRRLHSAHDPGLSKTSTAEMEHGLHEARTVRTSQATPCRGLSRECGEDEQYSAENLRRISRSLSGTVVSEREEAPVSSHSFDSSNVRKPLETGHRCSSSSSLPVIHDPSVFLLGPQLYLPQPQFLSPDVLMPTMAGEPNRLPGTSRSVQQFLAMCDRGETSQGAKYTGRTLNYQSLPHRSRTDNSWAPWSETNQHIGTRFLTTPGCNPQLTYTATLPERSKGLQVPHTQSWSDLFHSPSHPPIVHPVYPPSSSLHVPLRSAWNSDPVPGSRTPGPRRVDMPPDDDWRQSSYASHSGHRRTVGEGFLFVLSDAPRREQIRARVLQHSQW
Sequence of UniProt O00487 (O00487 whole entry): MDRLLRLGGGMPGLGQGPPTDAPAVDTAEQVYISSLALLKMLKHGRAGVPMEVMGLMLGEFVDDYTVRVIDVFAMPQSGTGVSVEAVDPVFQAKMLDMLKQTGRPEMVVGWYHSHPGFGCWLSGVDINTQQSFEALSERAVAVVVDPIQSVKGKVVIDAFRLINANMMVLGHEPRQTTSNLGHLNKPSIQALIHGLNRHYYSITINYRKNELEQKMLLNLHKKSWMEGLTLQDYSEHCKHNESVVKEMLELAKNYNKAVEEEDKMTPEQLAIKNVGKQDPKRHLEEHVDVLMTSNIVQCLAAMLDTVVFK

Turning to `O=C(CCl)N1CCC(c2noc3cc(F)ccc23)CC1`, the “log2 ratio of Biotin-Ahx-Ub-VS probe labelling” value in [1] is 0.542; in [2] it was -0.343; in assay [3], -0.18; in assay [4] it was -0.806; in assay [5], 0.182; in assay [6], 0.351. The “log2 ratio of Biotin-Ahx-Ub-VS probe labelling” value in [7] was -1.81 (active); in assay [8], -0.0714; in [9], -0.201; in assay [10], -0.0622.
